DT40 TDP1 CPT: DT40-hTDP1 cell growth loss with CPT; chicken DT40 Tdp1-/-;hTDP1 cells + 20 nM CPT, ATP luminescence, 48 h; Potency, µM (series often up to 46.2 µM), for the others: top-dose activity change, negative = growth inhibition, hits mostly inhibitors; actives 12% (n = 420,000); also: nearly all actives have a fitted effect of over 55% in size
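Cell growth measured by CellTiter-Glo luminescence after a minimum 48 h, 37 C compound exposure with 20 nM CPT in Tdp1-knockout DT40 cells stably expressing hTDP1, seeded 400/well; qHTS titration format.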
PLK1 PBD inh: PLK1 (human) polo-box domain binding inhibition. Potency, µM, inactives show max response, negative = inhibition, usual class: inhibitors. Plk1 PBD binding of FITC phosphopeptide, fluorescence polarization. P53350. actives 2.8% (n = 360,000); also: series mostly up to about 57 µM; nearly all actives have a fitted effect of over 65% in size
VDR inh: inhibitors of human vitamin D receptor; VDR-SRC2-3 peptide fluorescence polarization, 2 h; Potency, µM, without a hit: max response, negative = inhibition, actives largely listed as inhibitors; actives 0.93% (n = 400,000); AID 504847
Target sequence (P11473 whole entry, looked up): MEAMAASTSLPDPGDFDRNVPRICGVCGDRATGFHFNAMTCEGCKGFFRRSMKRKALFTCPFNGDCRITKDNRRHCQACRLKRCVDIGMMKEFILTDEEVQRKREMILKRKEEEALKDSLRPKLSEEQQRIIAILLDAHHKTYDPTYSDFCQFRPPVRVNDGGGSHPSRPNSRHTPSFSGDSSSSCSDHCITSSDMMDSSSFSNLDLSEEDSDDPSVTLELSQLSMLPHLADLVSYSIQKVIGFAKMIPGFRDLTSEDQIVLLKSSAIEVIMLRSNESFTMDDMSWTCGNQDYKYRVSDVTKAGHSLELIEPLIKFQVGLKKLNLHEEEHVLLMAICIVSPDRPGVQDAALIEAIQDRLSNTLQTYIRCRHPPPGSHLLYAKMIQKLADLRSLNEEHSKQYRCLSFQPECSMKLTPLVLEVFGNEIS
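The screen uses fluorescence polarization to detect compounds that interfere with recruitment of the SRC2-3 coactivator peptide to VDR; plates are read after 2 h at room temperature.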
KAT2A inh: blocks human GCN5L2 histone acetyltransferase; Q92830; GCN5L2 HAT assay, ThioGlo1 CoA-SH fluorescence; Potency, µM (series often up to 58.9 µM), for the others: at the top dose activity change, negative = inhibition, hits mostly inhibitors; actives 0.21% (n = 390,000)
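qHTS, 1536-well. 20nM enzyme, pH 7.5 HEPES/EDTA/Tween-20 buffer; 15 min compound preinc., RT. Start: 75uM H3(1-25), 70uM AcCoA, 50uM ThioGlo1. Read Ex340/Em540 at t=0 (autofluorescence flag) and t=20 min.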
TDP1 inh: TDP1 (human) enzyme inhibition; Potency, µM (top dose mostly 130 µM), for inactives: at the highest dose activity change, negative = inhibition, most hits filed as inhibitors; AID 485290; recombinant TDP1, AlphaScreen DNA substrate cleavage; actives 0.28% (n = 350,000); also: nearly all actives have a fitted effect of over 40% in size
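Recombinant E. coli-expressed Tdp1 (1 nM) preincubated with compound 15 min at RT, then 5'-biotin/3'-phosphotyrosine-FITC DNA substrate (15 nM) added for 5 min. AlphaScreen beads (10 ug/ml) added, 10 min RT; tyrosine-FITC cleavage read as signal loss.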
DT40 TDP1 no CPT: qHTS for Inhibitors of human tyrosyl-DNA phosphodiesterase 1 (TDP1): qHTS in cells in absence of CPT; DT40 Tdp1-/- hTDP1 cells, no CPT, ATP luminescence, 48 h; Potency, µM (top dose mostly 46.2 µM), for the others: at the top dose activity change, negative = growth inhibition, actives largely listed as inhibitors; actives 15% (n = 420,000); AID 686978, 2013; also: nearly all actives have a fitted effect of over 55% in size
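Growth kinetics read by CellTiter-Glo luminescence after ≥48 hr at 37 °C. Cells: DT40 Tdp1-/- stably carrying human TDP1, 400 per well, compound exposure in the absence of CPT (DMSO vehicle).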
Starred values were filed as active, the others as inactive; ? = inconclusive; / = no result shown; [ ] = another dose, or the depositor's remark. Shown are actives, neighbours in structure and some others; about 18% of the full set was active somewhere. Calls follow the shape of the dose curve; as a rule, active = well fitted curve in the direction sought with a large enough effect; inconclusive = small, poorly fitted or top-dose-only effect, or another doubt; inactive = no such curve, though single readings can be large; an effect the other way counts as inactive or inconclusive. % is scaled to controls: 0 for no effect and ±100 for the full control effect; potency is read from the fitted curve at half-maximal effect.

SMILES	DT40 TDP1 CPT	PLK1 PBD inh	VDR inh	KAT2A inh	TDP1 inh	DT40 TDP1 no CPT
CCc1ccc(S(=O)(=O)Nc2ccc3c(c2)n(C)c(=O)c(=O)n3C)cc1	?	/	-3%	-7%	7%	15µM*
Cc1cc(O)c(C2=Nc3ccccc3SC(c3ccc(Cl)cc3)C2)c(=O)o1 (stereo not given)	5.2µM*	-26%	?	0%	5%	7.3µM*
Cc1nc(NCCc2ccccc2)c(C#N)c(C)c1[N+](=O)[O-]	-3%	-3%	-17%	18%	-5%	4%
CCOC(=S)N/C(=N\S(=O)(=O)c1ccc(C)cc1)c1ccccc1	?	24µM*	-13%	-6%	-5%	-15%
COc1cc(C#Cc2c(-c3cncn3C)n(C)c3ccc(-c4ccc(OC)nc4)cc23)cc(OC)c1	16µM*	-13%	15%	-8%	5%	?
CCOC(=O)N1CCC(NC(=O)c2ccc3c(c2)N=C(CC)c2cc(C)ccc2S3)CC1	10µM*	-9%	-18%	-10%	3%	18µM*
FC(F)(Cl)c1nnc2ccc(Cl)nn12	?	-9%	0%	-2%	5%	?
CCOC(=O)C1CCN(CC(C)(C)NS(=O)(=O)c2ccc(C)cc2)CC1	1%	-15%	0%	-7%	-3%	-25%
Cc1cc(C)nc(-n2nc(C)cc2NC(=O)CN2CCC(C)CC2)n1	5.2µM*	-8%	-13%	-3%	0%	5.8µM*
O=C(Cc1cccs1)NCc1cccc(Br)c1	-12%	-19%	10%	-1%	/	10%
CC1(C(=O)NCC2CCCCC2)CCN1CCc1ccccc1 (stereo not given)	?	-3%	/	/	/	?
COc1cc2c(cc1OC)C(c1cccc([N+](=O)[O-])c1)N(C(=O)c1ccc(F)cc1)CC2 (stereo not given)	18µM*	-3%	5%	-5%	8%	13µM*
COc1ccc(NC(=S)NC(NC(=O)C(C)C)C(Cl)(Cl)Cl)c([N+](=O)[O-])c1 (stereo not given)	-23%	27µM*	3%	1%	6%	-23%
COc1ccccc1-c1nc(NCc2cccnc2)c2ccccc2n1	-17%	/	?	-13%	/	?
CC(=O)N1CCOc2ccc(S(=O)(=O)N3CCC(C(=O)NCc4ccc(Cl)cc4)CC3)cc21	?	7%	/	/	/	?
CC1CCc2c(sc3ncn(CC(=O)N=Nc4c(O)[nH]c5ccccc45)c(=O)c23)C1 (stereo not given)	?	-11%	3%	-10%	6%	-28%
Cc1ccccc1CN1CC2=C(CCN(Cc3ccccc3)C2=O)N2CCN=C12	0.58µM*	-8%	/	/	/	1.3µM*
CCN1C(=O)[C@H]2[C@H]3[C@H](O)[C@H](O)C/C(=N/OC[C@@H](O)[C@H]4O[C@H]5OC(C)(C)O[C@H]5[C@@H]4O)[C@@H]3CC[C@@H]2C1=O	/	/	/	/	6%[21 µM]	/
C=CCn1c(SCC(=O)N2CCN(c3ccccc3)CC2)nc2c([nH]c3ccccc32)c1=O	16µM*	1%	-15%	0%	/	12µM*
CCc1cccc(NC(=O)Cn2nc3c4cc(F)ccc4n(Cc4cccc(C)c4)cc-3c2=O)c1	-4%	/	4%	1%	3%	-6%
COc1ccc(C)c(NC(=O)NCCc2cnc[nH]2)c1	30%	-1%	1%	-7%	4%	2%
CSc1nc(-c2ccccc2)nn1C(=O)c1ccccc1	?	?	-1%	-19%	1%	23µM*
COc1oc(C(=O)NC2CCCCC2)c(-c2ccc(Cl)cc2)c1S(=O)(=O)c1ccccc1	?	0%	?	/	/	21µM*
COc1cc2oc(=O)cc(CN3CCN(c4ccc(Cl)c(Cl)c4)CC3)c2cc1Cl	-3%	-6%	/	/	/	-26%
COc1ccccc1CN1C[C@@H]2C[C@@H](c3ccc(C)c(C)c3)N3CCC[C@@]23C1=O	15µM*	1%	-11%	-12%	6%	16µM*
SMILES	DT40 TDP1 CPT	PLK1 PBD inh	VDR inh	KAT2A inh	TDP1 inh	DT40 TDP1 no CPT
O=C(COC(=O)CNC(=O)c1ccccc1)Nc1ccc(Cl)cn1	-22%	2%	-12%	-6%	0%	-9%
COc1cccc(C2C(C(=O)Nc3ccc(Cl)cc3)=C(C)Nc3nc4ccccc4n32)c1 (stereo not given)	21µM*	/	-9%	1%	2%	-4%
COc1cccc(-n2c(SCC(=O)Nc3cccc(C)c3)nc3c([nH]c4ccccc43)c2=O)c1	?	/	17%	-15%	-1%	?
COc1cc([N+](=O)[O-])ccc1-c1ccc(/C=N\n2cnnc2)o1	1.6µM*	-23%	-10%	-14%	/	1.8µM*
CCc1ccc2c(CN(C)Cc3ccc(OC(F)F)c(OC)c3)cc(=O)oc2c1	18µM*	1%	-10%	-10%	/	?
COc1ccccc1N(CC(O)Cn1c(C)nc2ccccc21)S(=O)(=O)c1ccccc1 (stereo not given)	?	-11%	-4%	0%	0%	29µM*
CC(C)c1ccc(NC(=O)Nc2nc(C(N)c3ccccc3Cl)cs2)cc1 (stereo not given)	13µM*	-3%	/	/	/	10µM*
Cc1ccc(Nc2c3c(nc4nncn24)CCC3)cc1C	?	/	5%	-1%	2%	16µM*
O=C(CN1CCN(C2CCCCC2)C(=O)C1=O)Nc1ccc(Cl)cc1	?	/	24%	33%	4%	?
COc1ccccc1NC(=O)Nc1nn(C)c2cccc(N(C)C)c12	15µM*	-6%	-1%	-6%	/	16µM*
Cc1ccc(CN2CCN(/N=C/c3cccn3C)CC2)c(C)c1	23µM*	-10%	-9%	-5%	10%	23µM*
COc1ccc(CNc2ncnc3sccc23)cc1OC	8.2µM*	-1%	-3%	-4%	7%	7.3µM*
CCn1c(O)c(N=NC(=O)c2cccnc2)c2cc(Br)ccc21	?	0%	9%	-8%	4%	23µM*
O=S(=O)(NCc1ccc(Cl)cc1)c1ccc(N2CCCCS2(=O)=O)cc1	12µM*	/	1%	0%	4%	8.2µM*
Fc1ccc(-c2cc3nc4c(c(N5CCOCC5)n3n2)CCCC4)cc1	18µM*	1%	0%	-8%	-6%	16µM*
Nc1nc(Cl)nc2c1ncn2[C@@H]1O[C@H](CO)[C@H](O)C1F (stereo not given in full)	/	/	1%	-15%	4%	/

Assay outcomes (PubChem BioAssay)
